The subject of experiment [1] is Plasmodium falciparum Sir2 (PF13_0152, Sir2A). The experiment can be described thus: pfSir2 binders on small-molecule microarrays, primary screen, biochemical, small-molecule microarray, 635 nm fluorescence (AID 1098).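 Also: score merges spot fluorescence intensity with its signal-to-noise ratio.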 The note with it: small-molecule microarray binding, fluorescence 635 nm; higher = more signal.
A short description of experiment [2]: small-molecule microarray binders of probe aDKK1, primary screen, biochemical, biotinylated probe, 635/667 nm fluorescence (AID 1099).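 Also: score merges 667nm spot fluorescence with signal to noise across triplicate slides; reference of the scale not given here.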 The settings on record: higher = more signal.
Experiment [3] in a line: small-molecule microarray binders of probe aCHRDL2, primary screen, biochemical, biotinylated probe, 635/667 nm fluorescence (AID 1100). The settings on record: higher = more signal.
Experiment [4] is described as follows: splicing luciferase reporter signal modulators, primary screen, spliceosome inhibition project, cell-based, HEK293, splice +/- reporter (AID 1101).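 Also: HEK293 cells carrying a splicing-competent luciferase reporter gene; test concentration not given here.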 The note with it: luminescence, 24 h, higher = more signal, called active from +8 up or from −8 down. Background: Reporter assays use an easily measured gene product as a stand-in for the process of interest.
Experiment [5] concerns the target Fibroblast growth factor 10 (Homo sapiens) (UniProt O15520). The experiment can be described thus: FGF10 binders on small-molecule microarrays, primary screen, biochemical, small-molecule microarray, 635 nm fluorescence (AID 1102). The settings on record: FGF10 binding, fluorescence 635 nm, higher = more signal.
Experiment [6] has as its system glycogen synthase kinase-3 (GSK3A per assay name; protocol says GSK3B). Kind of experiment: GSK3 binders on small-molecule microarrays, primary screen, biochemical, small-molecule microarray, 635 nm fluorescence, GSK3A (AID 1103). Also: the record names both GSK3A and GSK3B. The note with it: small-molecule microarray binding, fluorescence 635 nm; higher = more signal.
Experiment [7] has as its target Epidermal growth factor receptor (Homo sapiens) (UniProt P00533). Kind of experiment: EGFR binders on small-molecule microarrays, primary screen, biochemical, small-molecule microarray, 635 nm fluorescence (AID 1104).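 Also: score merges 667 nm emission intensity with spot signal to noise over triplicate slides.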 The settings on record: EGFR binding, higher = more signal.
In experiment [8] the target is Follistatin-related protein 3 (Homo sapiens) (UniProt O95633). Kind of experiment: FSTL3 binders on small-molecule microarrays, primary screen, biochemical, small-molecule microarray, 635 nm fluorescence (AID 1105).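 Also: score merges emission near 667 nm and signal to noise per printed spot across three slides.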 The note with it: FSTL3 binding, higher = more signal.
Experiment [9] deals with Dickkopf-related protein 1 (Homo sapiens) (UniProt O94907). The experiment can be described thus: DKK1 binders on small-molecule microarrays, primary screen, biochemical, small-molecule microarray, 635 nm fluorescence scan (AID 1106).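 Also: score merges emission near 667 nm with signal to noise over three replicate slides.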 The note with it: DKK1 binding, higher = more signal.
The test system of experiment [10] is Inhibin beta A chain (activin A). Kind of experiment: INHBA (activin A) binders on microarrays, primary screen, biochemical, small-molecule microarray, 635 nm fluorescence scan (AID 1107).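 Also: mouse activin A protein probed at 4.33 µg/mL on printed slides; score merges bound-protein fluorescence near 667 nm with spot signal-to-noise.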 The note with it: small-molecule microarray binding, higher = more signal.

Activity calls are given as the source filed them.

Chain of Epidermal growth factor receptor (Homo sapiens) (P00533 whole entry, looked up): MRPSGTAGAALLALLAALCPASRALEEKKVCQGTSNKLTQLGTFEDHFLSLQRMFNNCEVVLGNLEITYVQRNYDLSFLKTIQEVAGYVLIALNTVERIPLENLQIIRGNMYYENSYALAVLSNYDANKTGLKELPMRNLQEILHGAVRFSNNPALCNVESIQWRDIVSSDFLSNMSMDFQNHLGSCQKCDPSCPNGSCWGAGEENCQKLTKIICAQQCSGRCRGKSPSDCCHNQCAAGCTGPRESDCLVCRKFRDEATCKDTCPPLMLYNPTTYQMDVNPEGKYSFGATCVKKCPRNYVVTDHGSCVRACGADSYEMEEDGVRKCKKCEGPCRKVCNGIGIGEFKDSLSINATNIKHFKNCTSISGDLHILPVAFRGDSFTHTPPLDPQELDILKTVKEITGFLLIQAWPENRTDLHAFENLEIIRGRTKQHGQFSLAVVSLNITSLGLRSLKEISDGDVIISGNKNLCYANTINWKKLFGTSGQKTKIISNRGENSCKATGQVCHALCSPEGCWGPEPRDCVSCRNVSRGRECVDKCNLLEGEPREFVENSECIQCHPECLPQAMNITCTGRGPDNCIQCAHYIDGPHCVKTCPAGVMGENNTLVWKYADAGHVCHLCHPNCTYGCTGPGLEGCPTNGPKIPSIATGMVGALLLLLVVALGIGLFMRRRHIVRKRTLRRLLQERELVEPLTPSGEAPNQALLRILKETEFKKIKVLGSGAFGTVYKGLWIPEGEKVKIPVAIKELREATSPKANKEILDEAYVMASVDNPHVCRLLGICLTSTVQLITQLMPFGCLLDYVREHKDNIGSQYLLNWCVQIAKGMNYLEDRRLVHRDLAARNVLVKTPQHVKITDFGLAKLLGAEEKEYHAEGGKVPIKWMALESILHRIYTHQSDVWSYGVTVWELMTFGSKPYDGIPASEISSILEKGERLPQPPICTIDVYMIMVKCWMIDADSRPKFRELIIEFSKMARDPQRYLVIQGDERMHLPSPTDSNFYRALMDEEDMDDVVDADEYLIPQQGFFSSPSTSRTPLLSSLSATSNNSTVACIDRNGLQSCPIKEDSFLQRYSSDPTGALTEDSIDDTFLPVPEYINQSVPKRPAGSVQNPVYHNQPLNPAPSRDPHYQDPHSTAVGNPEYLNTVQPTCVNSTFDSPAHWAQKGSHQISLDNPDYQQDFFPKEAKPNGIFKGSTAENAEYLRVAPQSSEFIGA
Chain of Follistatin-related protein 3 (Homo sapiens) (O95633 whole entry, looked up): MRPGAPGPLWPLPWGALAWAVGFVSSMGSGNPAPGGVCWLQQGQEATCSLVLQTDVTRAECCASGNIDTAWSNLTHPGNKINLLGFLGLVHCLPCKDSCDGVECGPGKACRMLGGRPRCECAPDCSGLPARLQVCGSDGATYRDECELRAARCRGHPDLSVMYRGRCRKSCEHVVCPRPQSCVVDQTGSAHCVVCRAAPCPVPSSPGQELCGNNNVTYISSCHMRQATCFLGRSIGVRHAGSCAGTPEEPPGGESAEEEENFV
Chain of Fibroblast growth factor 10 (Homo sapiens) (O15520 whole entry, looked up): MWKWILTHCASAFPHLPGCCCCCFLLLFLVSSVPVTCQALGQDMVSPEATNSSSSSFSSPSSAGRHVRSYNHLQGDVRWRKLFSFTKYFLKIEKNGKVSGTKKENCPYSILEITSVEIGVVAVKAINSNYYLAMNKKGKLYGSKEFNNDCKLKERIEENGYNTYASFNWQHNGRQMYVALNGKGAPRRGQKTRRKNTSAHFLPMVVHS
Chain of Dickkopf-related protein 1 (Homo sapiens) (O94907 whole entry, looked up): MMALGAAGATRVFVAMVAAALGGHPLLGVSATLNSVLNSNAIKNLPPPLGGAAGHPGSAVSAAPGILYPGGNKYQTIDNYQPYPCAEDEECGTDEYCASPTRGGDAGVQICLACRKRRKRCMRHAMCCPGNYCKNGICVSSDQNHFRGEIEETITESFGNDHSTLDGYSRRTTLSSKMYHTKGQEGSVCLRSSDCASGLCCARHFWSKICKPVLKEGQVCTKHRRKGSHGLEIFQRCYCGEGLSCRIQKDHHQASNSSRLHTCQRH

Consider `O=C(Nc1cc(Br)ccc1C(=O)NCc1cccc(O)c1)c1ccccc1`, for which the composite z-score in experiment [1] was 0.487; in experiment [2] it was 0.429; in [3], -0.339; in experiment [5], 0.394; in [6], 0.476; in experiment [7] it was 0.379. The results for the composite z-score in [8], in experiment [9] and in experiment [10] were 0.148, 0.257 and -0.0621, respectively. Further, the z-score in experiment [4] is -0.419 (inactive).
As for `COCCCNC(=O)[C@]1(Cc2ccccc2)N=C(c2ccc(OCCCO)cc2)O[C@@H]1c1ccccc1N=[N+]=[N-]`, the composite z-score was 0.816 in experiment [1]; 0.346 in experiment [2]; 0.879 in experiment [3]; 1.26 in [5]; 1.33 in experiment [6]; -0.184 in [7]. Moreover, the composite z-score is 0.481 in [8], -0.267 in [9] and 0.618 in [10]. Also, in experiment [4], the z-score is -1.51 (inactive).
In the case of `CC(=O)NCCCC[C@@H]1NC(=O)[C@H]2C[C@@H](C(=O)NCCCCCN)[C@@H](c3cccc(OCCO)c3)N2C1=O`, the composite z-score in experiment [1] was 0.878; in experiment [2], -0.0159; in experiment [3], 0.366; in [5] it was 0.757; in experiment [6], 0.4; in experiment [7], 0.103. The results for the composite z-score in experiment [8], in [9] and in experiment [10] were 0.0957, 0.142 and 0.602, respectively. Also, in experiment [4], the z-score was -1.77 (inactive).
As to `COCCCNC(=O)[C@@]1(Cc2ccccc2I)c2ccccc2C(=O)N(Cc2ccccc2Cl)[C@H]1c1ccc(CO)cc1`, the composite z-score is 0.506 in experiment [1]; 0.0418 in [2]; -0.261 in [3]; -0.0568 in [5]; 0.575 in experiment [6]; -0.0316 in experiment [7]. In addition, the composite z-score in [8] stood at 0.3; in experiment [9], 0.186; in [10], 0.712. In addition, the z-score in [4] was -0.964 (inactive).
Take `O=C1C[C@@](C(=O)O)(c2ccc([N+](=O)[O-])cc2)[C@@H](c2ccc(CO)cc2)N1CC12CC3CC(CC(C3)C1)C2`: the composite z-score was determined as 1.23 in experiment [1]; 0.28 in experiment [2]; 0.771 in experiment [3]; 1.18 in [5]; 0.386 in experiment [6]; 0.259 in [7]. Moreover, the composite z-score in [8] is 0.554; in [9], -0.148; in [10] it was 0.532. Also, in experiment [4], the z-score is 0.66 (inactive).
Turning to `COC(=O)[C@@]1(Cc2ccccc2)[C@H]2c3cc(C(=O)N4CCCC4)n(CCO)c3C[C@H]2CN1C(=O)c1ccccc1`, the composite z-score in [1] came out at 0.346; in [2], 2.22; in experiment [3], 1.5; in [5], 0.615; in [6] it was 0.343; in [7] it was 0.414. Further, the results for the composite z-score in experiment [8], in [9] and in [10] were 1.14, 0.337 and 0.305, respectively. Moreover, the z-score in [4] was -1.88 (inactive).
Regarding `COCCOC(=O)N1C(=O)[C@@]2(c3cc(C#CCC(C(=O)OC)C(=O)OC)ccc31)[C@H](C(=O)N1CCCCCCC1)[C@H]1C(=O)O[C@H](c3ccccc3)[C@H](c3ccccc3)N1[C@@H]2c1ccc(O)cc1`, the composite z-score in [1] came out at 1.36; in experiment [2] it was 1.7; in experiment [3] it was 1.41; in experiment [5] it was 1.2; in [6], 1.3; in experiment [7], 0.783. Moreover, the composite z-score in [8] amounted to 1.45; in experiment [9], 1.07; in experiment [10], 1.63. In experiment [4], the z-score is 0.0931 (inactive).
Regarding `CC1C=C(CCCO)C=C(C(=O)OCCS(C)(=O)=O)C(C(=O)OCCS(C)(=O)=O)=CN1Cc1cccc(OC(F)(F)F)c1` (stereo not given), the composite z-score in experiment [1] was 1.11; in [2], 0.111; in [3] it was 0.297; in [5] it was 0.243; in experiment [6], 0.621; in experiment [7], -0.235. Also, the values for the composite z-score in experiment [8], in experiment [9] and in experiment [10] were 0.113, -0.385 and 0.829, respectively. The z-score in [4] is 1.01 (inactive).
Turning to `COCCOC(=O)N1C(=O)[C@@]2(c3cc(C#CCNC(N)=O)ccc31)[C@H](C(=O)N1CCCCCCC1)[C@H]1C(=O)O[C@H](c3ccccc3)[C@H](c3ccccc3)N1[C@@H]2c1ccc(OCCO)cc1`, the composite z-score came out at 0.918 in [1]; 0.774 in [2]; 0.989 in [3]; 0.544 in experiment [5]; 0.211 in experiment [6]; 0.588 in experiment [7]. The composite z-score stood at 0.762 in experiment [8], 0.0313 in [9] and 0.999 in experiment [10]. The z-score in experiment [4] is 0.524 (inactive).
As to `COc1ccc(C(=O)Nc2ccc(CN3C(=O)[C@]4(O[C@H](CCn5cc([C@H](O)c6ccccc6)nn5)[C@@H]([Si](C)(C)c5ccc(OC)cc5)[C@@H]4C)c4ccccc43)cc2)cc1`, the composite z-score in experiment [1] is 0.789; in experiment [2] it was 0.294; in experiment [3], 0.824; in [5], -0.09; in experiment [6], -0.109; in experiment [7], -0.39. Moreover, the composite z-score was -0.113 in [8], 0.102 in experiment [9] and 1.47 in [10]. The z-score in [4] is -1.41 (inactive).
`O=C(O)[C@@]1(Cc2ccccc2)COC(c2ccc(OCCCO)cc2)=N1`: the composite z-score in experiment [1] was 1.01; in experiment [2], 0.413; in [3], 0.988; in experiment [5] it was -0.38; in experiment [6] it was -0.835; in [7], -0.645. Also, the composite z-score in experiment [8] was -1.14; in experiment [9] it was -0.91; in experiment [10], 0.53. Besides, the z-score in experiment [4] was 0.483 (inactive).
For `O=C1O[C@@H](c2ccccc2)[C@@H](c2ccccc2)N2[C@@H](c3ccc(O)cc3)[C@]3(C(=O)Nc4ccc(C#CC5=CCCCC5)cc43)[C@@H](C(=O)Nc3nc4ccccc4s3)[C@H]12`, the composite z-score was 1.61 in experiment [1]; 0.307 in experiment [2]; -0.0516 in [3]; 1.36 in experiment [5]; 1.29 in [6]; 0.381 in [7]. Also, the composite z-score was determined as 1.31 in experiment [8], 1.06 in experiment [9] and 1.07 in experiment [10]. Further, the z-score in [4] was -0.0881 (inactive).
Consider `C[C@H]1NC(=O)C([C@@H](C)OCc2ccccc2)NC(=O)[C@@]23C(=O)N[C@@H](Cc4ccccc4)C2[C@H](C)[C@@]2(C)O[C@H]2C3/C=C/CC/C=C/CNC1=O` (stereo not given in full), for which the composite z-score in experiment [1] was -0.0404; in experiment [2], 0.0094; in [3] it was -0.298; in [5], 0.365; in experiment [6], -0.248; in experiment [7] it was 0.279. The composite z-score in experiment [8] was 0.575; in experiment [9], 0.506; in [10], 1.42. Besides, the z-score in experiment [4] is -1.39 (inactive).
With `CCCC=C(CCC)[C@@H](NC(=O)Cc1ccccc1)c1ccc(C(=O)OC)cc1`, the composite z-score in [1] is 0.599; in experiment [2], 1.52; in experiment [3], 1.17; in experiment [5] it was 0.395; in experiment [6] it was 0.289; in experiment [7], 0.43. In addition, the composite z-score in experiment [8] is 0.514; in [9] it was -0.285; in [10] it was 1.26. The z-score in [4] is 0.797 (inactive).
As to `COCCCNC(=O)[C@@H]1c2ccccc2C(=O)N(Cc2cc(F)cc(C(F)(F)F)c2)[C@H]1c1ccc(CO)cc1`, the composite z-score in experiment [1] is 1.69; in [2] it was -0.0674; in experiment [3], 0.998; in experiment [5], -1.38; in [6], -1.72; in experiment [7], -1.47. Further, the composite z-score in [8] was -1.13; in experiment [9] it was -1.35; in experiment [10], -0.104. The z-score in experiment [4] was -0.0265 (inactive).
Consider `CCOc1cc(C(O)C2C=CC3C(=O)NC(=O)C3N2Nc2ccccn2)ccc1O` (stereo not given), for which the composite z-score was 0.38 in experiment [1]; -0.0596 in experiment [2]; -0.0156 in experiment [3]; 0.592 in [5]; 0.156 in experiment [6]; 0.28 in experiment [7]. For the same molecule, the composite z-score in [8] is 0.189; in experiment [9], 0.107; in experiment [10] it was 0.925. The z-score in experiment [4] is 1.12 (inactive).

The values are drawn from PubChem BioAssay.
